Data on 5 molecules can be found in PubChem BioAssay.

A short description of test [1]: reducers of endogenous Her2 protein level, primary screen, SKBR3 breast tumor cells, AlphaScreen, ATP viability (AID 461;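 active = Her2 level under about 52% in both replicate screens, with viability over 70% of control, limit read from the data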;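 for Her2 level: lower value means less Her2 protein in the cells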;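 for viability: percent of carrier control wells set as 100% viability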). Particulars: 18-24 h, measured here: SKBR3 viability, ATP luminescence, at 10 µM. (In general: Alpha assays give light when donor and acceptor beads are brought close together.)
Test [2] has as its target Receptor tyrosine-protein kinase erbB-2 (Homo sapiens) (UniProt P04626). The description is as above. The conditions noted are these: 18-24 h, at 10 µM, stronger effect = lower value.
Test [3] is described as follows: SK-BR-3 cell growth inhibitors, pilot screen, 24 h, human (AID 572;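 active = viability at or below 10% of carrier control in both of two separate runs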;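 note: compound exposure lasted between 18 and 24 h rather than exactly 24 h; 100% = carrier-treated control wells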). The conditions noted are these: SK-BR-3 viability, CellTiter-Glo luminescence, at 10 µM, stronger effect = lower value. On the technique in general: Cellular ATP, detected with luciferase, serves as a proxy for viable cell number.
Test [4] can be described thus: HUVEC growth inhibition – cell-based, human, primary screen (AID 575;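 active = viability at or below 30% in both replicate assays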;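 note: 100% = median of untreated cell wells with 0.1% DMSO on each plate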). Particulars: HUVEC proliferation, CellTiter-Glo luminescence, 72 h; at 10 µM; stronger effect = lower value.
The nature of test [5]: growth inhibitors of H69AR lung tumor, primary screen, human, duplicate replicates (AID 580;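 active = viability at or under a set limit in both replicates, limit being median viability minus 3 SD, cut at about 48% in these data, passing the limit was not always enough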;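 note: 100% = mean luminescence of untreated wells and 0% = no signal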). The conditions noted are these: H69AR lung tumor cells viability, ATP luminescence, 72 h; at 10 µM; stronger effect = lower value.
A short description of test [6]: reversal of MRP1-mediated doxorubicin resistance, pilot screen, H69AR cells, doxorubicin co-treatment (AID 601;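 active = viability loss from added drug above about 55%, and viability with drug at most 40%, in both replicates, limit read from the data, passing the limit was not always enough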). Particulars: CellTiter-Glo, 72 h, at 10 µM; for differential viability (reversal): stronger effect = higher value.
Test [7] can be described thus: 384-well plate pilot, post-Golgi transport modulator project, inhibition of yeast transport mutant growth (AID 636; in the data active = inhibition above about 31%). The conditions noted are these: absorbance 615 nm, about 18 h, stronger effect = higher value.
Test [8] is described as follows: growth suppression of yeast trafficking mutant, preliminary HTS, modulators of trafficking downstream of Golgi apparatus project, 1536-format plate, OD 615 nm (AID 637; in the data active = inhibition above about 30%). Particulars: yeast transport mutant growth, absorbance 615 nm, 18 h; stronger effect = higher value.
Test [9] can be described thus: OD615 S. cerevisiae growth inhibition, permissive medium, pilot counter-assay, permissive growth control for S. cerevisiae lifespan shortening project (AID 705;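 active = growth inhibition above 25% in both replicates, a cutoff set 3 SD above the mean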). The conditions noted are these: OD615, 24 h, at 10 µM, stronger effect = higher value.
A short description of test [10]: Restrictive medium S. cerevisiae growth inhibition, OD615, pilot screen of yeast lifespan reduction project, restrictive growth control (AID 706;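 active = growth inhibition above a set limit, 3 SD over mean compound inhibition, in both replicates, cut at about 43% in these data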;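 note: modified DeaD lifespan yeast strain shifted to restrictive glucose medium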). Particulars: OD615, 48 h, at 10 µM, stronger effect = higher value.
Test [11] is described as follows: viability gain of MRP-1-high H69AR cells under doxorubicin, pilot screen, MRP-1 activator project, CellTiter-Glo, duplicate (AID 807).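 Note: compound pretreatment 18-22 h then 72 h combined with doxorubicin; 0% = doxorubicin alone and 100% = vehicle without doxorubicin.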 The conditions noted are these: H69AR viability with doxorubicin, CellTiter-Glo luminescence; at 10 µM; stronger effect = higher value.
Test [12] in a line: growth suppression of beta-catenin knockout HCT116, pilot screen, human colon tumor cells (AID 823;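 active = cell viability at or below a set limit in both duplicate runs, the limit being the all-compound median minus 4 SD, cut at about 23% in these data, passing the limit was not always enough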;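 note: 0% = wells killed by 20 µM Hyamine and 100% = untreated DMSO cell wells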). Particulars: CellTiter-Glo, 60 h, at 10 µM, stronger effect = lower value.
Test [13] can be described thus: growth suppression of PTEN-deleted HCT116, pilot screen, cell-based, HCT116 clonal line, CellTiter-Glo (AID 824;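 active = viability at or below 27.92% in each of two runs, the all-compound median minus 4 SD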;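 note: 0% = 20 µM Hyamine control and 100% = vehicle cell control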). Particulars: 60 h, at 10 µM, stronger effect = lower value.
Test [14] can be described thus: inhibitors of the yeast RAM network, pilot screen, dse1pr::URA3 reporter, 5-FOA selection (AID 869;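 active = inhibition over a set limit, the all-compound mean plus 3 SD, in both replicate runs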;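 note: 0% = DMSO wells with no growth and 100% = 10 µM 1-NA-PP1 with full growth; RAM network block rescues cells from 5-FOA so hits raise OD615 growth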). Particulars: S. cerevisiae dse1pr::URA3 5-FOA growth, OD615, 2 d; at 10 µM; stronger effect = higher value; strain carries analog-sensitive mutant Cbk1 kinase.
The nature of test [15]: RAM signaling pathway blockade in yeast – S. cerevisiae, Pdr1DBD-CYC8 efflux-inhibited sensitized strain, primary screen (AID 1298;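 active = RAM network inhibition above 8.4% in each of two replicates, 3 SD over the compound average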;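 note: 0% = DMSO untreated cells without growth and 100% = 10 µM 1-NA-PP1 full growth; higher means more yeast growth rescued from 5-FOA killing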). Particulars: S. cerevisiae cbk1-as DSE1-URA3 strain, 5-FOA growth OD615, 2 d; at 50 µM; stronger effect = higher value.
[16] abbreviates: H69AR cells + 2 uM doxorubicin, measured here: viability with 2 uM doxorubicin, stronger effect = lower value.
[17] abbreviates: H69AR cells, compound alone cytotoxicity.

Results filed as inconclusive are left out. The source made the active and inactive calls.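 Rule for the calls, unless noted: active = viability increase at or above a cutoff of the median across tested compounds plus 3 SD (cut at about 8.5% in these data, passing the limit was not always enough); inconclusive = some gains above the cutoff, reason not given; inactive = the rest.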

Chain of Receptor tyrosine-protein kinase erbB-2 (Homo sapiens) (P04626 whole entry, looked up): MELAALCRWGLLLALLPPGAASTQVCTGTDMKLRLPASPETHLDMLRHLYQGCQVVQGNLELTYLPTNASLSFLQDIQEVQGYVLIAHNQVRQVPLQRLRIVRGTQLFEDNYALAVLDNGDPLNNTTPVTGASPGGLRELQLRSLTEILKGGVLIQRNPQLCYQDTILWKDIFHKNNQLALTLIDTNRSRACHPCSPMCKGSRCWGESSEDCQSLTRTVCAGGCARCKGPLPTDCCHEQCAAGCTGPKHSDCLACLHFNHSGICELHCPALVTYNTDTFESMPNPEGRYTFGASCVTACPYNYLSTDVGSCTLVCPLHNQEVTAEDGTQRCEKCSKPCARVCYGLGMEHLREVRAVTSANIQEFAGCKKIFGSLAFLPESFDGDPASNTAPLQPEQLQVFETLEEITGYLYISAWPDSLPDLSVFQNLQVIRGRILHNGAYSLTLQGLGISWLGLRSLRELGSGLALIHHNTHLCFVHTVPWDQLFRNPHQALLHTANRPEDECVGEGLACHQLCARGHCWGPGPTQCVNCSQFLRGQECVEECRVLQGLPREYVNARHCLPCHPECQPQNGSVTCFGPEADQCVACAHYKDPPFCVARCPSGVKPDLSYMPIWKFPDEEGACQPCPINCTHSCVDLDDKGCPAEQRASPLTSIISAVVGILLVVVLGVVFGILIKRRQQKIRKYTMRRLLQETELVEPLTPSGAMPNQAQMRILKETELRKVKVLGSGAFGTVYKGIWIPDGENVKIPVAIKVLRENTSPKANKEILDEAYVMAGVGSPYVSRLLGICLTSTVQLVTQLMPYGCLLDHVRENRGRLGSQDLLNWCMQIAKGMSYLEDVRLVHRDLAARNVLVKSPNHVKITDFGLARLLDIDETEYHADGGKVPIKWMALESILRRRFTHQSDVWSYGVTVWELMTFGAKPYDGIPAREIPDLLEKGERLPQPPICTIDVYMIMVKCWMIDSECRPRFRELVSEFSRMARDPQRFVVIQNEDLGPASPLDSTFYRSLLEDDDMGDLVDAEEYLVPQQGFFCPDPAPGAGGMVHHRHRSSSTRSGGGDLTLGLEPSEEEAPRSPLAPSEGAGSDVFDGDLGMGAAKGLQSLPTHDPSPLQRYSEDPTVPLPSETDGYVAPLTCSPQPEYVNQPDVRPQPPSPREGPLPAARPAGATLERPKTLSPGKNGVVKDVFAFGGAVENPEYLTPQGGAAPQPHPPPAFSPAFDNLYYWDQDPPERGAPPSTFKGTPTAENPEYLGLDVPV

In the case of `O=C(OCCN(CCOC(=O)c1ccncc1)S(=O)(=O)c1cccs1)c1ccncc1`, the viability – broadly, a read-out of living cells in per cent, often relative to untreated cells – in test [1] was 102%; in test [3], 102% (inactive); in test [4] it was 99.2% (inactive); in test [5], 104% (inactive); in test [6] (setting [16]) it was 97.3%; in test [6] (setting [17]) it was 104%. The viability in test [12] was 102% (inactive); in test [13] it was 97% (inactive). In addition, in [2], the Her2 level is 75.5% (inactive). The differential viability (reversal) in test [6] (H69AR cells + 2 uM doxorubicin) is 6.43% (inactive). The inhibition – broadly, the drop in the measured response relative to a control, in per cent – in test [7] is -1.64% (inactive); in test [8], 1.75% (inactive); in [14] it was 1.63% (inactive). Also, the figures for the growth inhibition in test [9] and in [10] were 4.38% (inactive) and 1.04% (inactive), respectively. In addition, in [11], the viability increase was -2.14% (inactive). The RAM network inhibition in test [15] is 4.78% (inactive).
As to `CCN(C1CCCCC1)S(=O)(=O)c1ccc(S(=O)(=O)N2CCN(CCC#N)CC2)cc1`, the viability in test [1] was 105%; in test [3] it was 105% (inactive); in test [4], 75.8% (inactive); in [5], 87.8% (inactive); in test [6] (setting [16]), 98.3%; in test [6] (setting [17]), 87.8%. The values for the viability in test [12] and in test [13] were 86.6% (inactive) and 85.9% (inactive), respectively. Also, in [2], the Her2 level is 114% (inactive). The differential viability (reversal) in test [6] (H69AR cells + 2 uM doxorubicin) is -10.4% (inactive). Besides, the values for the inhibition in test [7], in test [8] and in [14] were -1.28% (inactive), -3.5% (inactive) and 0.645% (inactive), respectively. For the same molecule, the growth inhibition was 4.85% (inactive) in [9] and 3.67% (inactive) in test [10]. For the same molecule, the viability increase in [11] was -3.47% (inactive). Further, in test [15], the RAM network inhibition was -1.33% (inactive).
Regarding `CCOC(=O)N1CCC(NC(=O)c2cc(C(=O)NC3CCCC3)ccc2CO)CC1`, the viability was 97.5% in [1]; 97.5% (inactive) in test [3]; 97.4% (inactive) in [4]; 92.8% (inactive) in test [5]; 87.3% in test [6] (setting [16]); 92.8% in [6] (setting [17]). Further, the viability was 92.1% (inactive) in test [12] and 90.2% (inactive) in test [13]. The Her2 level in test [2] was 104% (inactive). Moreover, the differential viability (reversal) in test [6] (H69AR cells + 2 uM doxorubicin) is 5.52% (inactive). For the same molecule, the inhibition was -6.8% (inactive) in [7], 6% (inactive) in test [8] and 1.87% (inactive) in [14]. Moreover, the values for the growth inhibition in test [9] and in test [10] were 3.62% (inactive) and -3.18% (inactive), respectively. In [11], the viability increase was -0.72% (inactive). For the same molecule, in test [15], the RAM network inhibition was 1.13% (inactive).
`COc1ccc(-c2nc3c(n2O)CCC/C3=N\O)cc1`: the viability in test [1] is 89.5%; in [3] it was 89.5% (inactive); in test [4], 67.4% (inactive); in [5] it was 86.5% (inactive); in test [6] (setting [16]) it was 81.5%; in test [6] (setting [17]) it was 86.5%. Also, the viability in [12] is 94.2% (inactive); in test [13] it was 96% (inactive). Further, in [2], the Her2 level was 88.5% (inactive). Besides, the differential viability (reversal) in test [6] (H69AR cells + 2 uM doxorubicin) was 5% (inactive). The inhibition in [7] was -1.43% (inactive); in test [8] it was 0.33% (inactive); in test [14], 0.805% (inactive). Besides, the growth inhibition in test [9] is 1.93% (inactive); in test [10], 4.75% (inactive). In [11], the viability increase was -4.71% (inactive). In addition, in test [15], the RAM network inhibition was 3.84% (inactive).
Turning to `O=C(c1ccc(Br)o1)N(Cc1ccccc1)c1ccccn1`, the viability in test [1] is 93.5%; in test [3], 93.5% (inactive); in test [4] it was 99.6% (inactive); in test [5], 92.9% (inactive); in test [6] (setting [16]), 90.7%; in test [6] (setting [17]), 92.9%. Moreover, the values for the viability in [12] and in test [13] were 94.9% (inactive) and 84% (inactive), respectively. Moreover, in [2], the Her2 level was 102% (inactive). In addition, in test [6] (H69AR cells + 2 uM doxorubicin), the differential viability (reversal) was 2.17% (inactive). The inhibition in [7] was 1.49% (inactive); in test [8] it was -0.98% (inactive); in [14], 1.94% (inactive). Further, the growth inhibition was -3.17% (inactive) in [9] and -6.46% (inactive) in [10]. Moreover, the viability increase in [11] is -6.28% (inactive). Further, in [15], the RAM network inhibition is 12% (inactive).
